Bioassay records (PubChem BioAssay)
Rows were chosen to be rich in hits. Some 3% of all compounds tested hit in one or more screens of this group.
SNCA expr inh: SNCA gene expression inhibition | HEK-293 SNCA-luciferase knock-in, luminescence, 24 h | Potency, µM (series often up to 57.2 µM), inactives show top-dose activity change, negative = inhibition, usual class: inhibitors | 140,000 tested, 0.17% active | AID 1671194;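 also: potency is read from the fitted curve at half-maximal effect; plate controls were DMSO cells for no effect and cell-free wells for full effect; nearly all actives have a fitted effect of over 45% in size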
KDM5B inh: KDM5B demethylase inhibition | Q9UGL1 | KDM5B demethylase, FDH-coupled NADH fluorescence (FDH is formaldehyde dehydrogenase) | Potency, µM (doses to about 57.7 µM), actives largely listed as inhibitors | 220,000 tested, 2.6% active | AID 1347165; also: potency is read from the fitted curve at half-maximal effect; 0% is about no effect; nearly all actives have a fitted effect of over 70% in size
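qHTS format, multiple compound concentrations. Buffer 50 mM HEPES pH 7.5/0.01% Tween-20; 200 nM KDM5BΔAP final; 10 min compound preincubation; substrate-mix levels 12.5 µM peptide, 25 µM α-KG, 0.25 mM NAD⁺; 30 min RT; ΔRFU.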
HEK293 viab: counter-screen for SNCA expression inhibitors: cell viability | HEK-293-SNCA-luc viability, GF-AFC fluorescence, 24 h | Potency, µM (titrated, usually from 57.1 µM), without a hit: at the highest dose activity change, negative = cytotoxicity, actives largely listed as cytotoxic | 150,000 tested, 0.12% active | AID 1671193;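 also: potency is read from the fitted curve at half-maximal effect; 0% = DMSO-treated cells and -100% = medium-only wells without cells; nearly all actives have a fitted effect of over 30% in size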
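Cytotoxicity counterscreen: after 24 h compound treatment of genome-edited SNCA-luciferase HEK-293 cells, live-cell protease substrate GF-AFC read by fluorescence after 30 min; activity scaled between DMSO (0%) and medium-only (-100%), curves Hill-fitted.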
IP6K1 inh: inhibitors of human IP6K1; Q92551; 140,000 tested, 0.81% active; AID 1645851; activity change, % (series mostly up to about 58 µM); IP6K1 kinase, ADP-Glo luminescence, 2 h; stronger effect = lower value; in the data active = activity change below about -25%; also: % is scaled to controls: 0 for no effect and ±100 for the full control effect
Target sequence (Q92551 whole entry, looked up): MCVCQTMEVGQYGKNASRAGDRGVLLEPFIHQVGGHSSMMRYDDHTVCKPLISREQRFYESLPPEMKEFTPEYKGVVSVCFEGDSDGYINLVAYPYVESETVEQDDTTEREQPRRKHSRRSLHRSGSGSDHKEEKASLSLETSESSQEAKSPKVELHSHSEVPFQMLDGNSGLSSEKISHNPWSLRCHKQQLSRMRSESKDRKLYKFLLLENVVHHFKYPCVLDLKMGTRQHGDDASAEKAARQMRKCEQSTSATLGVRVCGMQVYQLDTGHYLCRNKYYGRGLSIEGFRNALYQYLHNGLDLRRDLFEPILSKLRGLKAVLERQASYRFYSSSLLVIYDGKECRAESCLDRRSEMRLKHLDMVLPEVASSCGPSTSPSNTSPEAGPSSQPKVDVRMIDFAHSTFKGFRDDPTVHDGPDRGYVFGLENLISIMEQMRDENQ
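ADP-Glo luminescence measures ADP made by human IP6K1 during a 2 h RT reaction with ATP/IP6 (mix at 1.3 mM/130 uM); top library doses 57.5 and 19.1 uM final.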
An asterisk follows results filed as active; i = inactive; ? = inconclusive; · = no result shown; ! = not confirmed by another sample; [ ] = another dose, or the depositor's remark. Unless noted, calls follow the shape of the dose curve; as a rule, active = well fitted curve in the direction sought with a large enough effect; inconclusive = small, poorly fitted or top-dose-only effect, or another doubt; inactive = no such curve, though single readings can be large; an effect the other way counts as inactive or inconclusive.

SMILES	SNCA expr inh	KDM5B inh	HEK293 viab	IP6K1 inh
Cc1cc(C(=O)N2CCCC3(C2)Nc2cccnc2NC3=NCc2ccccc2)nn1C (stereo unspecified)	16.1%	?	-0.4%	0.0
O[C@H]1[C@H](NCc2ccc(Cl)cc2)[C@@H](c2ccc(N3CCOCC3)nc2)C[C@H]1O	-20.6%[87.6 µM]	39.8µM*	-23.7%[87.6 µM]	7.1
Cc1ccc(OCc2nc(C3CCCN3C(=O)Nc3ccccc3)no2)cc1 (stereo unspecified)	23.8%	·	-1.7%	-6.0
Cc1cc(CN2CCC3(CC2)CN(c2ncccn2)CC3CO)n(C)n1 (stereo unspecified)	-9.8%	31.6µM*	0.4%	11.5
O=C(O)CCCC(=O)N1CCN2C(=O)c3cc(-c4ccco4)ccc3NC(=O)[C@@H]2C1	20.3%[87.6 µM]	39.8µM*	10.7%[87.6 µM]	3.1
Cc1ccc(C)c(NC(=O)c2cc3c(N4CCSCC4)nc(C)cn3n2)c1	7.2%	31.6µM*	-0.3%	-0.8
CC(=O)N1C[C@@H]2CCCN3CCC[C@@H]([C@H]23)[C@H]1CCCC(=O)NCCN(C)C	36.1%	28.2µM*	8.6%	4.2
O=C(NCc1ccc(F)cc1)c1nc(-c2ccc(Cl)cc2)c2ccccn12	7.1%	25.1µM*	5.4%	10.5
COc1ccc(CC(=O)N2CCC(Nc3nccnc3OC)CC2)cc1	8.5%	28.2µM*	4.0%	11.5
c1cncc(Nc2cc3c(cn2)CN(Cc2ccsc2)CCN3)c1	65.9%[87.6 µM]	i	-25.9%[87.6 µM]	-16.6
Cc1ccsc1CN1CCCCC12Cc1ccccc1CNC2=O (stereo unspecified)	-3.7%	?	-22.2%	4.7
CN1CCC2(C1)CN(CC1CCOCC1)c1ccc(C(=O)NCc3ccccc3)cc12 (stereo unspecified)	-11.4%[87.6 µM]	39.8µM*	3.5%[87.6 µM]	2.5
COc1cccc(CCC(=O)NCc2nnc3ccc(-c4ccccc4)nn23)c1	-20.0%	i	-2.7%	5.5
O=C(NCc1ccccc1Cl)C1CCN(c2nccc(Nc3ccccc3F)n2)CC1	21.6%	·	5.6%[12.5 µM]	-1.5
c1ccc2cc(-c3nc(C4CCOC4)no3)ncc2c1 (stereo unspecified)	-24.5%	?	3.2%	7.3
O=C1NCCCCCCN(C(=O)C2CCCC2)[C@H]2C[C@H](C(=O)N3CCN(c4ccccn4)CC3)C[C@@H]12	3.1%	?	1.7%	9.0
Cc1ccc(C(=O)N2CCC(C(=O)N3CCC(c4ccccc4)CC3)CC2)cc1	-9.3%	·	0.8%	25.3
CS(=O)(=O)N1CCCC(C(=O)NCCCN2CCCc3ccccc32)CCNC(=O)CC1 (stereo unspecified)	7.4%	31.6µM*	-0.3%	-1.0
Cc1ccc(C)c(N2CCN(S(=O)(=O)c3cnc(N)nc3)CC2)c1	7.3%	i	-3.8%	-13.1
O=C(NCc1cccc(Cl)c1)c1ccc2nnc(-c3cccc(C(F)(F)F)c3)n2c1	?	·	?	-3.3
O=C(NC1CCN(c2nccc(Nc3ccccc3Cl)n2)CC1)c1ccccc1Cl	-12.8%	·	-19.5%	-4.3
CCn1nccc1C(=O)NCCn1ccn2nc(-c3ccc(C)c(C)c3)cc2c1=O	22.5%	35.5µM*	-29.4%	-5.7
COc1nccnc1NC1CCN(C(=O)c2ccccc2)CC1	-6.3%	31.6µM*	3.1%	-4.7
COc1ccc(-c2cc(C(=O)NC3CC3)c3c(C4CCCN4)nn(C)c3n2)cc1 (stereo unspecified)	-5.2%	?	1.6%	1.0
Cc1ccc2oc(C(=O)NC3CC(=O)N(C(C)C)C3)c(C)c2c1 (stereo unspecified)	26.8%	25.1µM*	-4.9%	10.7
SMILES	SNCA expr inh	KDM5B inh	HEK293 viab	IP6K1 inh
CCn1c(=N)n(CCOc2ccc(Br)cc2)c2ccccc21	25.1µM*	i	?	24.8
O=C(NCc1ccc(Cl)cc1)c1cc2cccnn2n1	-4.8%[87.6 µM]	31.6µM*	6.0%[87.6 µM]	-1.4
COC(=O)c1ccccc1NC(=O)Cn1cccc1-c1nc(-c2ccccc2)no1	-20.6%	28.2µM*	-10.6%	-9.3
COc1ccccc1-c1cc(C(=O)Nc2ccc(Cl)cc2)c2cnn(C)c2n1	·	·	·	-14.0
Cc1ccc(CN(Cc2ccco2)C(=O)c2oc3ccc(C)cc3c2C)cc1	20.0%	?	20.7%	-11.8
COc1ccccc1C(=O)N1CCC(n2cc(-c3nc(C(C)C)no3)nn2)CC1	0.4%	i	3.7%	4.4
O=C(c1cccc(Br)c1)N1CCCN(c2ccnc3ccnn23)CC1	2.7%	·	8.2%	-3.1
COc1nccnc1NC1CCN(C(=O)c2n[nH]c3c2CCCC3)CC1	2.9%	31.6µM*	-7.0%	-3.9
COc1ccccc1-c1cnc(Nc2ccccc2)c2c1CCO2	37.1%[87.6 µM]	?	3.6%[87.6 µM]	-20.0
Cc1cc(C)n2ncc(C(=O)N3CCC(c4[nH]ncc4-c4ccccc4)CC3)c2n1	-2.2%	?	7.5%	16.1
Cn1cc(CN2CC[C@@H](c3ccc4c(c3)OCO4)[C@H](O)C2)c2ccccc21	9.4%	?	9.2%	-1.4
COc1ccccc1-c1cccc(C(=O)N2CCN(C(=O)c3ccc(Cl)cc3)CC2)c1	?	·	-4.4%[12.5 µM]	9.2
COCCN[C@@H]1C[C@@H]2c3[nH]c4ccccc4c3C[C@@H](C(=O)OC)N2[C@H](c2cccc(OC)c2)C1	-12.1%	5.62µM*	2.2%	-8.4
CCCCNC(=O)c1ccc2c(c1)n(Cc1ccc(F)cc1)c(=O)c1ccnn12	?	22.4µM*	-26.1%	3.4
Cc1cc(C)c(CNC(=O)c2cc(-c3ccnn3C)cc3c2OCCN3C)c(=O)[nH]1	18.0%[87.6 µM]	35.5µM*	0.9%[87.6 µM]	-20.5
COc1ccc(CN2CCNc3cc(Nc4ccccc4)ncc3C2)cn1	-5.9%[87.6 µM]	31.6µM*	?	1.5
CC(C)(C)C(=O)N[C@H]1CO[C@H]2[C@@H]1OC[C@@H]2Nc1nccc(-c2cccc(F)c2)n1	15.6%[87.6 µM]	?	2.9%[87.6 µM]	-6.2
O=C(NCc1cccnc1)c1nc(-c2ccc(Cl)cc2Cl)c2cnccn12	-10.5%	?	-12.1%	-13.6
COCCCNc1ccc2nnc(-c3ccc(C)cn3)n2n1	22.8%[87.6 µM]	39.8µM*	-9.3%[87.6 µM]	-10.0
CC(=O)N1C[C@@H]2CCCN3CCC[C@@H]([C@H]23)[C@H]1CCCC(=O)N1CCN(c2ccccn2)CC1	-7.7%	31.6µM*	9.6%	0.9
Cc1cccc2c1O[C@H]1[C@H](C(N)=O)CN(C(=O)OCC(C)C)[C@@H]21	·	·	·	24.0
O=C(Nc1ccccc1)N1CCC(F)(c2nc(Cc3ccccc3)no2)CC1	48.3%	·	5.0%	21.3
COc1ccc(F)cc1-c1ccc(CN2CCCCC2C(=O)NCC(F)F)cc1 (stereo unspecified)	·	·	·	1.1
Fc1ccc2nc(CO[C@H]3CN(Cc4ccc5ccccc5n4)C[C@H]3F)[nH]c2c1	13.2%[87.6 µM]	35.5µM*	-13.2%[87.6 µM]	-4.1
Cc1ccc(-c2cccc(CN3CCCC3C(=O)NCc3cccc(Cl)c3)c2)cc1Cl (stereo unspecified)	·	·	·	6.3
O=c1c2nc(-c3cccc(O)c3)ccc2ncn1-c1ccccc1	15.2%[87.6 µM]	i	-6.6%[87.6 µM]	12.5
